Most compounds without a hit are left out; they make up all but 8% or so of the library.
LASV entry inh = blocks Lassa virus binding to or entry into cells; Lassa virus pseudotype entry inhibition, cell reporter; Potency, µM (highest dose often 37.9 µM), hits mostly inhibitors; actives 1.2% (n = 300,000); calls by dose curve; tested in HEK293 cells; further: nearly all actives have a fitted effect of over 50% in size
HCV inh = HCV inhibition; AID 651820; Potency, µM (highest dose often 41.8 µM), actives largely listed as inhibitors; actives 3.4% (n = 340,000); Huh7.5.1 HCVcc-Cre infection, luciferase reporter, 44 h
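Antiviral activity was scored by luciferase reporter output from cells infected with HCVcc-Cre (~0.5 moi) in presence of compound, 44 h infection period, cells seeded 1,000/well 4 h prior.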
HCMV antiviral = inhibitors of human cytomegalovirus; actives 4.5% (n = 410,000); HFF cells, HCMV-luciferase reporter, 72 h; stronger effect = lower value; activity change, negative = inhibition, % at 57.5 µM; in the data active means activity change below about -60%; inconclusive means no clear call, values can overlap the other calls; inactive means above about -39%
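Inhibition of viral replication was scored as loss of reporter luminescence in HFFs infected with HCMV-luciferase (MOI 1 PFU/cell) for 72 h; compounds tested at 2 doses, normalized to buffer and Salinomycin controls.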
MARV entry inh = Marburg virus entry inhibition. Marburg virus pseudotyped entry inhibition, cell reporter. Potency, µM (titrated, usually from 37.8 µM), hits mostly inhibitors. actives 1.8% (n = 300,000). AID 540276; calls by dose curve; tested in HEK293 cells
SARS PLpro yeast = inhibitors of SARS-CoV papain-like protease in yeast; S. cerevisiae expressing SARS-CoV PLpro, growth rescue; Potency, µM (doses to about 32.9 µM), hits mostly activators; actives 0.19% (n = 330,000); calls by dose curve; further: nearly all actives have a fitted effect of over 55% in size
FMDV antiviral = antivirals against foot and mouth disease virus; FMDV antiviral cell-based qHTS; Potency, µM (titrated, usually from 57.9 µM), usual class: inhibitors; actives 1.2% (n = 410,000); AID 1159524; calls by dose curve; tested in HEK293T cells; further: read-out not given here; nearly all actives have a fitted effect of over 45% in size
G2M arrest HeLa = causes HeLa cells to arrest in G2/M phase; Potency, µM, actives largely listed as inhibitors; shares compounds with MARV entry inh; actives 60% (n = 25); HeLa cell cycle G2/M arrest, Hoechst DNA content imaging
WI-38 tox = counter-screen for perinucleolar compartment inhibitors: WI-38 cytotoxicity; WI-38 normal lung fibroblasts, ATPLite luminescence ATP viability, 24 h; 120 tested, under 10 active; Potency, µM (titrated, usually from 46.1 µM), actives largely listed as inhibitors; AID 2729; shares compounds with MARV entry inh
PNC assembly inh = confirmation of perinucleolar compartment assembly inhibitors; shares compounds with MARV entry inh; PC3M PTB-GFP, PNC prevalence imaging, 16 h; AID 2730; Potency, µM (doses to about 46.1 µM), usual class: inhibitors; actives 50% (n = 120)
PC3M casp3-7 = PC3M caspase 3/7 activation by PNC inhibitor hits. PC3M-GFP caspase 3/7 activation, luminescence, 24 h. activity change, positive = activation, % at 46.1 µM. shares compounds with MARV entry inh. 120 tested, under 10 active
Large screens that a line does not name were inactive (follow-up assays come after a bar, where shown); ! = a repeat was not active. Unless noted, the call rests on the fitted dose curve; in most records, active means well fitted curve in the direction sought with a large enough effect; inconclusive means small, poorly fitted or top-dose-only effect, or another doubt; inactive means no such curve, though single readings can be large; an effect the other way counts as inactive or inconclusive.

O=C(N/N=C/c1c(O)n(-c2ccc(Cl)cn2)c(=O)c2ccccc12)C1CC1	MARV entry inh inconclusive
CC(=O)c1ccc(N2CCN(c3ncnc4c3cnn4C)CC2)cc1	FMDV antiviral inconclusive (no result: HCV inh, MARV entry inh, SARS PLpro yeast)
CNc1oc(-c2cccs2)nc1S(=O)(=O)c1ccccc1	none (no result: LASV entry inh)
Cc1cc(C(=O)CN2C(=O)CN(C)C2=O)c(C)n1-c1cccc(S(=O)(=O)N2CCOCC2)c1	HCV inh inconclusive (no result: LASV entry inh, MARV entry inh)
O=C(Cc1cccs1)NC1CC(=O)N(c2ccccc2)C1 (centres undefined)	LASV entry inh inconclusive (no result: HCV inh, MARV entry inh, SARS PLpro yeast)
COc1ccc2c(c1)OC[C@H]1[C@H]2N2C(=O)CN(Cc3ccc(F)cc3)C(=O)[C@@]2(C)[C@H]1c1ccccc1	HCV inh inconclusive, FMDV antiviral inconclusive (no result: LASV entry inh, MARV entry inh)
COc1ccc(OC(C)C(=O)Nc2ccc([N+](=O)[O-])cc2)cc1 (centres undefined)	LASV entry inh inconclusive, FMDV antiviral inconclusive
CN(C)C(=O)CCc1nc(-c2ccc(C(C)(C)C)cc2)no1	LASV entry inh inconclusive, MARV entry inh inconclusive
CCN(CC)c1nn2c(=O)c(C(=O)NCc3cccc(C)c3)cnc2s1	LASV entry inh inconclusive (no result: HCV inh, MARV entry inh, SARS PLpro yeast)
COc1ccc(CNC(=O)c2ccc3c(c2)nc2n3CCCCC2)cc1	LASV entry inh inconclusive (no result: HCV inh, MARV entry inh, SARS PLpro yeast)
CN(C)C(=O)COC(=O)c1ccccc1Nc1ccc(SC(F)F)cc1	HCV inh inconclusive, HCMV antiviral -67 (no result: LASV entry inh) | WI-38 tox inactive | PNC assembly inh 16µM | PC3M casp3-7 inactive
CCN(CC)c1ccc(N=Cc2ccccc2[N+](=O)[O-])cc1	LASV entry inh inconclusive, HCV inh inconclusive, MARV entry inh inconclusive | WI-38 tox inactive | PNC assembly inh inactive | PC3M casp3-7 inactive
CN(C)S(=O)(=O)c1ccc2c(c1)/C(=C/c1cc3c([nH]1)CCCC3)C(=O)N2	LASV entry inh inconclusive, HCV inh inconclusive, MARV entry inh inconclusive (no result: SARS PLpro yeast) | G2M arrest HeLa inconclusive
CCC(=O)N1CCc2cc(S(=O)(=O)Nc3cc(C)ccc3OC)ccc21	none (no result: HCV inh, SARS PLpro yeast)
COc1cc2c(c(OC)c1OC)-c1ccc(OC)c(=O)cc1[C@@H](NC(C)=O)CC2	LASV entry inh inconclusive, HCMV antiviral -89, MARV entry inh inconclusive | G2M arrest HeLa 0.02
O=c1[nH]c(=O)n([C@H]2C[C@H](O)[C@@H](CO)O2)cc1Br	none | G2M arrest HeLa inconclusive
N=c1c2c(-c3ccccc3)c(-c3ccccc3)n(Cc3ccco3)c2ncn1CCCn1ccnc1	LASV entry inh 11µM, HCV inh inconclusive, HCMV antiviral -97, MARV entry inh 3.5µM, FMDV antiviral inconclusive | WI-38 tox inactive | PNC assembly inh 25µM | PC3M casp3-7 inactive
COC(=O)Nc1nc2ccc(C(=O)c3cccs3)cc2[nH]1	LASV entry inh inconclusive, HCMV antiviral -75, MARV entry inh 0.16µM! (no result: SARS PLpro yeast) | G2M arrest HeLa 0.071
Cc1c(NC(=O)COC(=O)c2cc(-c3ccc(-c4ccccc4)cc3)nc3ccccc23)c(=O)n(-c2ccccc2)n1C	LASV entry inh 0.89µM, HCMV antiviral -97, MARV entry inh 0.58µM | WI-38 tox 7.9µM | PNC assembly inh 2µM | PC3M casp3-7 inactive
COC(=O)c1cc(NC(=O)c2ccc(-c3ccc(Cl)cc3Cl)o2)cc(C(=O)OC)c1	none (no result: HCV inh, MARV entry inh, SARS PLpro yeast)
O=C(c1cccc(S(=O)(=O)NCc2ccccc2)c1)N1CCN(c2ccccc2)CC1	HCV inh inconclusive (no result: LASV entry inh, MARV entry inh)
O=C(NC(CSCc1ccccc1)C(=O)N/N=C/c1ccc(O)cc1O)c1ccc([N+](=O)[O-])cc1 (centres undefined)	LASV entry inh 9.2µM, HCV inh 10µM, MARV entry inh 4.6µM | WI-38 tox inactive | PNC assembly inh inconclusive | PC3M casp3-7 inactive
Cc1ccc(OCCn2cc(C(=S)N3CCCC3)c3ccccc32)cc1C	LASV entry inh 2.8µM, HCV inh inconclusive, HCMV antiviral -98, MARV entry inh 3.2µM | WI-38 tox inactive | PNC assembly inh 7.9µM | PC3M casp3-7 inactive
Cc1cccn2c(/C=N/OCc3cccc(F)c3)c(-c3ccc(Cl)cc3)nc12	none
Cc1ccccc1NC(=O)COC(=O)c1ccc(CSc2ccc(Cl)cc2)cc1	LASV entry inh inconclusive
CCc1ccc(S(=O)(=O)/N=C2/C=C(Sc3ncn[nH]3)C(=O)c3ccccc32)cc1	LASV entry inh 13µM, HCV inh 2.8µM, MARV entry inh inconclusive, FMDV antiviral 32µM (no result: HCMV antiviral) | WI-38 tox inconclusive | PNC assembly inh 28µM | PC3M casp3-7 inactive
O=C1OCC/C1=C\c1ccc2c(c1)OCO2	none
Cc1sc2nc(CSCC(=O)N(CCC#N)c3ccccc3)[nH]c(=O)c2c1C	none (no result: LASV entry inh, MARV entry inh)
COc1ccc2nc3sc(C(=O)NCCCN4CCc5ccccc5C4)cc3cc2c1	LASV entry inh inconclusive, HCV inh 10µM, MARV entry inh inconclusive | WI-38 tox inconclusive | PNC assembly inh inactive | PC3M casp3-7 inactive
Nc1cccc(-c2nc3ccc(N)cc3s2)c1	LASV entry inh inconclusive, HCV inh inconclusive, MARV entry inh 11µM, FMDV antiviral inconclusive | WI-38 tox 28µM | PNC assembly inh 5µM | PC3M casp3-7 inactive
COc1ccc(-c2nc(NC(=O)c3n[nH]c(=O)c4ccccc34)sc2C)cc1	LASV entry inh 1µM, HCV inh inconclusive, HCMV antiviral -60, MARV entry inh 0.79µM | WI-38 tox inactive | PNC assembly inh 4µM | PC3M casp3-7 inactive
CCOCCCN(Cc1ccco1)C(=O)c1cc2c(s1)-c1c(C)cccc1OC2	none (no result: LASV entry inh, HCV inh, SARS PLpro yeast)
O=C(Nc1ccc(NC(=O)C2CC2)cn1)c1ccccc1Cl	LASV entry inh inconclusive, HCV inh inconclusive, HCMV antiviral inconclusive, MARV entry inh inconclusive | WI-38 tox inconclusive | PNC assembly inh 35µM | PC3M casp3-7 inactive
CNS(=O)(=O)c1cccc(C(=O)Nc2cccc(Cl)c2)c1	none | WI-38 tox inactive | PNC assembly inh inconclusive | PC3M casp3-7 inactive
Nc1nc(-c2ccccc2)nc(-c2ccccc2O)n1	HCV inh inconclusive (no result: SARS PLpro yeast)
Cc1cnc(-n2ncc(C(=O)N(C)CC3COCCO3)c2C2CC2)nc1-c1cccs1 (centres undefined)	none (no result: LASV entry inh, HCV inh, HCMV antiviral, MARV entry inh, SARS PLpro yeast)
COc1ccc(CCNC(=O)CSc2cn(CCNC(=O)c3ccccc3F)c3ccccc23)cc1OC	MARV entry inh inconclusive, FMDV antiviral inconclusive (no result: HCV inh, SARS PLpro yeast)
N#C/C(=C\c1cccc2ccccc12)c1nn(-c2ccccc2)c(N)c1C#N	LASV entry inh inconclusive, MARV entry inh inconclusive (no result: HCMV antiviral, SARS PLpro yeast, FMDV antiviral)

Source: PubChem
